Source: publication PMC7862700, “An all-to-all approach to the identification of sequence-specific readers for epigenetic DNA modifications on cytosine”

How the values were obtained:
Test in all cases: DAPPL (digital affinity profiling via proximity ligation, sequencing); 10 mM Tris-HCl pH 7.5, 50 mM NaCl, 1 mM DTT, 4% glycerol, room temperature, 30 min; GST-TFs on glutathione beads, 16-mer random dsDNA library, 0.1% formaldehyde crosslink after washing; high values mean tight binding
FEV = target: T1, FEV (Homo sapiens, UniProt Q99581 1-238); conditions: protein: recombinant; tags: N-terminal GST; dsDNA, one strand shown
T1 sequence: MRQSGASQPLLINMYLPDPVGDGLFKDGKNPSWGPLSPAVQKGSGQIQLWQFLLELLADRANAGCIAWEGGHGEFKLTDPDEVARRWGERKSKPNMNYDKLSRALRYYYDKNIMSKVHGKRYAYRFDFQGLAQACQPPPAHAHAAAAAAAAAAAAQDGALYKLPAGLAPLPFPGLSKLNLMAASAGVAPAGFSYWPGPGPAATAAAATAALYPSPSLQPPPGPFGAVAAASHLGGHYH
Procedure, shortened: (§1)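 Binding signal is given per hexamer as its read frequency for a factor divided by its frequency in the tag-only sample. GST-fused human transcription factors were expressed in yeast, captured on glutathione beads, barcoded with DNA and pooled with that sample, then incubated with 200 nmole of a 16-mer random double-stranded DNA library in Tris/NaCl/DTT/glycerol buffer for 30 min at room temperature. The pools were then washed, crosslinked, proximity-ligated, amplified by PCR and sequenced on an Illumina NextSeq500.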

ETV5 = ETV5 (Homo sapiens, UniProt P41161 1-510); conditions: protein: recombinant; tags: N-terminal GST; dsDNA, one strand shown
Sequence of ETV5 (P41161 whole entry): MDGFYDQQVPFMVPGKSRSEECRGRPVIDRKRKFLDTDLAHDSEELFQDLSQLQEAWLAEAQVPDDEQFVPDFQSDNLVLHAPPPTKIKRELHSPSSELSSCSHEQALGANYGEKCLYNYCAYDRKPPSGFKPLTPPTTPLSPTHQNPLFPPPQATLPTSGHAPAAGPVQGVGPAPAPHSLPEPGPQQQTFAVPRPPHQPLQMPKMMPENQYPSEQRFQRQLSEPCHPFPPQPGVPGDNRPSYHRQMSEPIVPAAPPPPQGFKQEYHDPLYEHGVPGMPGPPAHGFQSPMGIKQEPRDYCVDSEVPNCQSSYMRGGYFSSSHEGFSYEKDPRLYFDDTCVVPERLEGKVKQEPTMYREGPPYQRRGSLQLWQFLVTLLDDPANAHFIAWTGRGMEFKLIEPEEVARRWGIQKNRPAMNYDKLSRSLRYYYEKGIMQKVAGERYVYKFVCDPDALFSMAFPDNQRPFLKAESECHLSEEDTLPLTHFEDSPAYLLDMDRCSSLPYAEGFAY
Procedure, shortened: as §1

HSF1 = HSF1 (Homo sapiens, UniProt Q00613 1-529); conditions: protein: recombinant; tags: N-terminal GST; chain copies: 3; dsDNA, one strand shown
Sequence of HSF1 (Q00613 whole entry): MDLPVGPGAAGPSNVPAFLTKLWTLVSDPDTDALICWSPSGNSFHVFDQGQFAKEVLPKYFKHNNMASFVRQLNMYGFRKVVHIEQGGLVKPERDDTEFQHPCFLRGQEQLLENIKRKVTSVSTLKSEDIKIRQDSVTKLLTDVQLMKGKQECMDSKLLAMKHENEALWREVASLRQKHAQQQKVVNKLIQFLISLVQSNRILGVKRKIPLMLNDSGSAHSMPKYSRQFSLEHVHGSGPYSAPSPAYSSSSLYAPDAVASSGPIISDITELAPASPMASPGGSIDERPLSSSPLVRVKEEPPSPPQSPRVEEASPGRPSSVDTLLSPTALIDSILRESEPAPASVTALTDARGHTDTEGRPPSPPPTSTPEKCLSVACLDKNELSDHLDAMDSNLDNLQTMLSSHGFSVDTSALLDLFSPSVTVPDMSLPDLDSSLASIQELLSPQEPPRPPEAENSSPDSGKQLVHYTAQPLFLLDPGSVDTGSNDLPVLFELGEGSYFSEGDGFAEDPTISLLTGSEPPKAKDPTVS
Procedure, shortened: as §1

SPIC = target: T2, SPIC (Homo sapiens, UniProt Q8N5J4 1-248); conditions: protein: recombinant; tags: N-terminal GST; dsDNA, one strand shown
T2 sequence: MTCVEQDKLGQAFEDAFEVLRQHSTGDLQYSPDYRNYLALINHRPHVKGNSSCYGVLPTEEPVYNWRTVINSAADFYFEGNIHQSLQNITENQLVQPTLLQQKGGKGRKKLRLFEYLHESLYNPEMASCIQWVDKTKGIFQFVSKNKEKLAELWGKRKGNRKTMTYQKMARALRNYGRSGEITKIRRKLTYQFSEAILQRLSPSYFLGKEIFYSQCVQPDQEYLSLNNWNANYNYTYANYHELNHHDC
Procedure, shortened: as §1

ELF4 = ELF4 (Homo sapiens, UniProt Q99607 1-663); conditions: protein: recombinant; tags: N-terminal GST; dsDNA, one strand shown
Sequence of ELF4 (Q99607 whole entry): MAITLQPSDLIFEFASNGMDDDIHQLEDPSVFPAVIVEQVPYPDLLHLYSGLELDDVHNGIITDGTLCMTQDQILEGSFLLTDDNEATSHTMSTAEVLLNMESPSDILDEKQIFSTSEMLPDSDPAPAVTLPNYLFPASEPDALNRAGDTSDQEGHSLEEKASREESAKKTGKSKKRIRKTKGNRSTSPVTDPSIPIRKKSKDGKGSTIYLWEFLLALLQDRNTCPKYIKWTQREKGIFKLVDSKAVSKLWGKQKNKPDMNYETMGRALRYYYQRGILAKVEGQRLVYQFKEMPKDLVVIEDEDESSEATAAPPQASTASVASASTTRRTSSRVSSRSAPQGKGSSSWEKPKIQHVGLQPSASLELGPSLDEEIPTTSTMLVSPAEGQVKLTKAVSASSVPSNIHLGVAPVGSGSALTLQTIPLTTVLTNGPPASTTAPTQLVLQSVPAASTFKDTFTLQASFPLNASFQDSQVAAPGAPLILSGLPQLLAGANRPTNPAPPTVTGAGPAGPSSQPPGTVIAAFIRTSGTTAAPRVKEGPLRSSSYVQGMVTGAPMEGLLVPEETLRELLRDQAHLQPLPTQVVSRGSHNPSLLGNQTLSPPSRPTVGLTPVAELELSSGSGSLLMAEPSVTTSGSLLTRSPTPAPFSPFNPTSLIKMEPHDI
Procedure, shortened: as §1

ELK4 = target: T3, ELK4 (Homo sapiens, UniProt P28324-2 1-405); conditions: protein: recombinant; tags: N-terminal GST; dsDNA, one strand shown
T3 sequence: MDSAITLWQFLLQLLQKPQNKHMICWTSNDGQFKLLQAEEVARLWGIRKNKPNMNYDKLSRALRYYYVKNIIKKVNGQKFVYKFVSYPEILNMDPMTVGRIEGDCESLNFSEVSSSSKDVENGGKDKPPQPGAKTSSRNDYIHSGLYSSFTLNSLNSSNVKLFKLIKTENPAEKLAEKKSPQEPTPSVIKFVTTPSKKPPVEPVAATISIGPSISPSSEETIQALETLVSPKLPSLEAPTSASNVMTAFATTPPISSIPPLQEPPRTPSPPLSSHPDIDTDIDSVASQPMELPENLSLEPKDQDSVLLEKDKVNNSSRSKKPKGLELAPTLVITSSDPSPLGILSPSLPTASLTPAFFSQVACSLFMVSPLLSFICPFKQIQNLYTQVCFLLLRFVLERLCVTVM
Procedure, shortened: as §1

ETV2 = target: T4, ETV2 (Homo sapiens, UniProt O00321 1-342); conditions: protein: recombinant; tags: N-terminal GST; dsDNA, one strand shown
T4 sequence: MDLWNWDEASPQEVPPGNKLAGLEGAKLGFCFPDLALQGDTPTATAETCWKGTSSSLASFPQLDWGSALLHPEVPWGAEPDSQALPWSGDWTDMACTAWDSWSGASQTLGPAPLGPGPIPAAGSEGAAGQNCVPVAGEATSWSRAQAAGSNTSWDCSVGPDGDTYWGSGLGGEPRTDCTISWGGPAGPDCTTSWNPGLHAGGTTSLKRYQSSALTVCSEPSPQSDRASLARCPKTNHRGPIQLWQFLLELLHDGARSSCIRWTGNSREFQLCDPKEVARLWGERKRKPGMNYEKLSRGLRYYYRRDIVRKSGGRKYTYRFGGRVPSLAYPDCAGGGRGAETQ
Procedure, shortened: as §1

ELF3 = target: T5, ELF3 (Homo sapiens, UniProt P78545 1-371); conditions: protein: recombinant; tags: N-terminal GST; dsDNA, one strand shown
T5 sequence: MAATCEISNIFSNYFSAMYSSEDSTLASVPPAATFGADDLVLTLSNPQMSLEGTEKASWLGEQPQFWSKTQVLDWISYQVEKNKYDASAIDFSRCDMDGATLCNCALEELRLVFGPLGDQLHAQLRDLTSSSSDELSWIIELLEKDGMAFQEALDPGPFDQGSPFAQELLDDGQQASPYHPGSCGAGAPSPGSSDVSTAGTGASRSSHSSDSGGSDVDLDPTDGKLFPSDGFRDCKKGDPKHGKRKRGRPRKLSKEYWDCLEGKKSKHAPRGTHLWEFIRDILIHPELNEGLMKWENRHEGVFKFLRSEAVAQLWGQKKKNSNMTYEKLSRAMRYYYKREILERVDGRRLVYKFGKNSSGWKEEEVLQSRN
Procedure, shortened: as §1

CRX = CRX (Homo sapiens, UniProt O43186 1-299); conditions: protein: recombinant; tags: N-terminal GST; dsDNA, one strand shown
Sequence of CRX (O43186 whole entry): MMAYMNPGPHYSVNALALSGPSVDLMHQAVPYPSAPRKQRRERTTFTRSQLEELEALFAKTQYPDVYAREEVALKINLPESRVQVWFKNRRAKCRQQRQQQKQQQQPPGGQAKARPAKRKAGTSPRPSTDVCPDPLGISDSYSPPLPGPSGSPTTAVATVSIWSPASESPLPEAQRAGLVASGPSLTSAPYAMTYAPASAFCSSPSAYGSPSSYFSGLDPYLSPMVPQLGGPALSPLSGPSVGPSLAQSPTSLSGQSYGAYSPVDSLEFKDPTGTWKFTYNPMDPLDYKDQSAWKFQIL
Procedure, shortened: as §1

ETV1 = ETV1 (Homo sapiens, UniProt P50549 1-477); conditions: protein: recombinant; tags: N-terminal GST; dsDNA, one strand shown
Sequence of ETV1 (P50549 whole entry): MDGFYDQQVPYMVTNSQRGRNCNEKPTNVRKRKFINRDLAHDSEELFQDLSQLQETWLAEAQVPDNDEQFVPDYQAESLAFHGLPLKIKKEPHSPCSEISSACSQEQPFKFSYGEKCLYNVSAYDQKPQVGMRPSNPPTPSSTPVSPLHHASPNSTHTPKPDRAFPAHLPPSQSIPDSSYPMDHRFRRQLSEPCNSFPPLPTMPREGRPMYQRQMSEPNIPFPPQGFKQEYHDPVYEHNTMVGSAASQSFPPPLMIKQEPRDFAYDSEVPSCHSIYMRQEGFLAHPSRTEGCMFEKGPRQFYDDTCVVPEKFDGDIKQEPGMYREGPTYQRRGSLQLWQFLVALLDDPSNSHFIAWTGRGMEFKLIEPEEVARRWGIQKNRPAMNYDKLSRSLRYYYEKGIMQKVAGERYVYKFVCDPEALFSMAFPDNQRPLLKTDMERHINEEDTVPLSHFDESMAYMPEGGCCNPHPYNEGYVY
Procedure, shortened: as §1

ERF = target: T6, ERF (Homo sapiens, UniProt P50548 1-548); conditions: protein: recombinant; tags: N-terminal GST; dsDNA, one strand shown
T6 sequence: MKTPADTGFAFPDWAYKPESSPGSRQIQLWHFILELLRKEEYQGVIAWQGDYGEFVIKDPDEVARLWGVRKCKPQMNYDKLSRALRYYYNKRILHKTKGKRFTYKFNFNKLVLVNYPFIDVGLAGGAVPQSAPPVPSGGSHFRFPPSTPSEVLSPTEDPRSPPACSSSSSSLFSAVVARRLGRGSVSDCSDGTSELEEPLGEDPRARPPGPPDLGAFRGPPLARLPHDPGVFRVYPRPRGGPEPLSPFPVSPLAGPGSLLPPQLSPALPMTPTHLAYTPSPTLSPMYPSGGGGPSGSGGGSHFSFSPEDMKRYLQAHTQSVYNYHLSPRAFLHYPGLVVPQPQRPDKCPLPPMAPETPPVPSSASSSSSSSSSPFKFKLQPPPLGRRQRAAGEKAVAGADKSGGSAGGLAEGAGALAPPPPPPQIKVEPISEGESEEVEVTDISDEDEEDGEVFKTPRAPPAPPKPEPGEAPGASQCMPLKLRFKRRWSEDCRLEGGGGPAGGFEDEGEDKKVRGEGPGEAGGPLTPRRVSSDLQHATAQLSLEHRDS
Procedure, shortened: as §1

ETV3L = target: T7, ETV3L (Homo sapiens, UniProt Q6ZN32 1-361); conditions: protein: recombinant; tags: N-terminal GST; dsDNA, one strand shown
T7 sequence: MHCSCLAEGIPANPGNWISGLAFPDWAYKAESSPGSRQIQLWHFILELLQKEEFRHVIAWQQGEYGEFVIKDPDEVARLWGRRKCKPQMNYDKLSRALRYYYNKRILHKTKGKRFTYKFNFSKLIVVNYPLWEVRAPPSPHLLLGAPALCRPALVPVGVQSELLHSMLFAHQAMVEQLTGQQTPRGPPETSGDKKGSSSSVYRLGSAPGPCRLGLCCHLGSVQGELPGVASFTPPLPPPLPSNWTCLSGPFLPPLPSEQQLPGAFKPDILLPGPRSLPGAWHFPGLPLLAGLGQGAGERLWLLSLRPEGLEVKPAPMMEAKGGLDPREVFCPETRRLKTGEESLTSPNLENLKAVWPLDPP
Procedure, shortened: as §1

ETS2 = target: T8, ETS2 (Homo sapiens, UniProt P15036 1-469); conditions: protein: recombinant; tags: N-terminal GST; dsDNA, one strand shown
T8 sequence: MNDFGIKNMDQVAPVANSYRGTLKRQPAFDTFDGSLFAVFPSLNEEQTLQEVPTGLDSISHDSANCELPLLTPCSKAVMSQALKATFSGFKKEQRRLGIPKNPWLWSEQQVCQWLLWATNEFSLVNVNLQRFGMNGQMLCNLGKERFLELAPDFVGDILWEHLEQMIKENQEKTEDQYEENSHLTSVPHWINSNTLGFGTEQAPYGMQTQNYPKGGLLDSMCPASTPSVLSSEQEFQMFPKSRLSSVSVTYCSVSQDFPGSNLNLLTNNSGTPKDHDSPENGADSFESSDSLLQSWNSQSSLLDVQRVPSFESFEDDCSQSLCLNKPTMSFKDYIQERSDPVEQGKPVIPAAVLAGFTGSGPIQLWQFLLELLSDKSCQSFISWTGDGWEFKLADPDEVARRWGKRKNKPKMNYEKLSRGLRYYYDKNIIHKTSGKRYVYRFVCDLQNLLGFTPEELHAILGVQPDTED
Procedure, shortened: as §1

SPDEF = target: T9, SPDEF (Homo sapiens, UniProt O95238 1-335); conditions: protein: recombinant; tags: N-terminal GST; dsDNA, one strand shown
T9 sequence: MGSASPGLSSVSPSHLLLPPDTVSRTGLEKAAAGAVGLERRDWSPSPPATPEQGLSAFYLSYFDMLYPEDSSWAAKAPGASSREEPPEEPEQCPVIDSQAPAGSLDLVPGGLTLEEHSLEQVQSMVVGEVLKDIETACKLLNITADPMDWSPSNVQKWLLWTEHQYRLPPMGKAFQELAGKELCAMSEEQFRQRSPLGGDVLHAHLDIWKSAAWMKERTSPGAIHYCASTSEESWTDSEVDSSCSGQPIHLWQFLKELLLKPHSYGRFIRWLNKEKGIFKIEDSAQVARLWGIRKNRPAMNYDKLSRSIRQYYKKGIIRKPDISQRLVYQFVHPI
Procedure, shortened: as §1

ETV7 = target: T10, ETV7 (Homo sapiens, UniProt Q9Y603 1-341); conditions: protein: recombinant; tags: N-terminal GST; dsDNA, one strand shown
T10 sequence: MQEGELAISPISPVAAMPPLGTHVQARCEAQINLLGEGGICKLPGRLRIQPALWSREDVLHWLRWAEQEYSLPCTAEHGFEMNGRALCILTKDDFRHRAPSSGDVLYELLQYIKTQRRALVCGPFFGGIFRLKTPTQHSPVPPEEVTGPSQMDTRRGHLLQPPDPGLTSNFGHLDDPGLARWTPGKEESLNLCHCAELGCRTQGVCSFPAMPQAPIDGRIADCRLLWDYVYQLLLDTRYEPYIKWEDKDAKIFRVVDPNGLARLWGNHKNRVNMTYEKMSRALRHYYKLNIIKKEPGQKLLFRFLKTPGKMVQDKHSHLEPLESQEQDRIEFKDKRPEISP
Procedure, shortened: as §1

ELF5 = target: T11, ELF5 (Homo sapiens, UniProt Q9UKW6-2 1-255); conditions: protein: recombinant; tags: N-terminal GST; dsDNA, one strand shown
T11 sequence: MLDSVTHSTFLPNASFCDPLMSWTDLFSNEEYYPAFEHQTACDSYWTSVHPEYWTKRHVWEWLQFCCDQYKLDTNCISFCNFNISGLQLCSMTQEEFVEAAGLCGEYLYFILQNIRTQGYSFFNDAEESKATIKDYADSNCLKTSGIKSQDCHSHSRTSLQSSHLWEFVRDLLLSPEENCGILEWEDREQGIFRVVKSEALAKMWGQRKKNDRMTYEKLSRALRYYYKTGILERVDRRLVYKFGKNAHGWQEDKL
Procedure, shortened: as §1

ETV3 = target: T12, ETV3 (Homo sapiens, UniProt P41162-2 1-143); conditions: protein: recombinant; tags: N-terminal GST; dsDNA, one strand shown
T12 sequence: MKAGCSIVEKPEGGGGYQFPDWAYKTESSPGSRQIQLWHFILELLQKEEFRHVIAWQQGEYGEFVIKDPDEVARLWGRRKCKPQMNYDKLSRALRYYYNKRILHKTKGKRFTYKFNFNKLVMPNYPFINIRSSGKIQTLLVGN
Procedure, shortened: as §1

ETV6 = ETV6 (Homo sapiens, UniProt P41212 1-452); conditions: protein: recombinant; tags: N-terminal GST; dsDNA, one strand shown
Sequence of ETV6 (P41212 whole entry): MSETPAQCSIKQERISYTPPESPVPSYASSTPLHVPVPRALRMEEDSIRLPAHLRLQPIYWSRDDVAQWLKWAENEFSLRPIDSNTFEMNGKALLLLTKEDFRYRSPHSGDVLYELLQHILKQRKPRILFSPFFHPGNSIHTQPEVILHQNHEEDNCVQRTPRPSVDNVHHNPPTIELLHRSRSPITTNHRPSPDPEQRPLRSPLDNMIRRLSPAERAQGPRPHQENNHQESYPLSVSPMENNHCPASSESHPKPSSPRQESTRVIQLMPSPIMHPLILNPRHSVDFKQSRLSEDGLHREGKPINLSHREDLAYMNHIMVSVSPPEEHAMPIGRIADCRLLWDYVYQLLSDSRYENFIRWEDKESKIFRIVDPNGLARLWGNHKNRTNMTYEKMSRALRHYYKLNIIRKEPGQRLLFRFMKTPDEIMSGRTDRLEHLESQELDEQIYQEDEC
Procedure, shortened: as §1

Sequence	binding signal (FEV)	binding signal (ETV5)	binding signal (HSF1)	binding signal (SPIC)	binding signal (ELF4)	binding signal (ELK4)	binding signal (ETV2)	binding signal (ELF3)	binding signal (CRX)	binding signal (ETV1)	binding signal (ERF)	binding signal (ETV3L)	binding signal (ETS2)	binding signal (SPDEF)	binding signal (ETV7)	binding signal (ELF5)	binding signal (ETV3)	binding signal (ETV6)
ACATCT	1.29 fold enrichment (6-mer frequency, TF over GST control)	1.31 fold enrichment (6-mer frequency, TF over GST control)	1.36 fold enrichment (6-mer frequency, TF over GST control)	1.43 fold enrichment (6-mer frequency, TF over GST control)	1.29 fold enrichment (6-mer frequency, TF over GST control)	1.4 fold enrichment (6-mer frequency, TF over GST control)	1.29 fold enrichment (6-mer frequency, TF over GST control)	1.4 fold enrichment (6-mer frequency, TF over GST control)	1.19 fold enrichment (6-mer frequency, TF over GST control)	1.32 fold enrichment (6-mer frequency, TF over GST control)	1.24 fold enrichment (6-mer frequency, TF over GST control)	1.24 fold enrichment (6-mer frequency, TF over GST control)	1.27 fold enrichment (6-mer frequency, TF over GST control)	1.26 fold enrichment (6-mer frequency, TF over GST control)	1.49 fold enrichment (6-mer frequency, TF over GST control)	1.3 fold enrichment (6-mer frequency, TF over GST control)	1.17 fold enrichment (6-mer frequency, TF over GST control)	1.29 fold enrichment (6-mer frequency, TF over GST control)
TACCTC	1.22 fold enrichment (6-mer frequency, TF over GST control)	1.14 fold enrichment (6-mer frequency, TF over GST control)	1.07 fold enrichment (6-mer frequency, TF over GST control)	1.4 fold enrichment (6-mer frequency, TF over GST control)	1.21 fold enrichment (6-mer frequency, TF over GST control)	1.36 fold enrichment (6-mer frequency, TF over GST control)	1.24 fold enrichment (6-mer frequency, TF over GST control)	1.27 fold enrichment (6-mer frequency, TF over GST control)	1.19 fold enrichment (6-mer frequency, TF over GST control)	1.29 fold enrichment (6-mer frequency, TF over GST control)	1.32 fold enrichment (6-mer frequency, TF over GST control)	1.43 fold enrichment (6-mer frequency, TF over GST control)	1.26 fold enrichment (6-mer frequency, TF over GST control)	1.23 fold enrichment (6-mer frequency, TF over GST control)	1.19 fold enrichment (6-mer frequency, TF over GST control)	1.29 fold enrichment (6-mer frequency, TF over GST control)	1.25 fold enrichment (6-mer frequency, TF over GST control)	1.11 fold enrichment (6-mer frequency, TF over GST control)
